Screening data deposited in PubChem by Broad Institute.
IDE exosite inh = insulin-degrading enzyme (human) exo-site inhibition; 17,000 tested, 6.3% active; z-score at 20 µM; purified IDE, FL-6b probe fluorescence polarization; stronger effect = lower value; P14735;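 active means z-score of -3 or lower, meaning strong loss of probe binding signal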;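 further: His-tagged human IDE residues 42-1019 made in E. coli with 30 nM FL-6b probe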
* hit, by the source's call. The full list was thinned out, with hits kept by preference.

SMILES	IDE exosite inh
COc1ccc(-c2ccc3n(c2=O)C[C@@H]2[C@@H](CO)[C@H](C(=O)NCC4CC4)N(C(=O)NC(C)C)[C@H]32)cc1	0.25
COc1ccc(-c2ccc([C@@H]3[C@@H](CO)N4C(=O)CN(Cc5ccc(C)cc5)C[C@H]34)cc2)cc1	2.7
CN(C[C@H]1N[C@@H](CO)[C@@H]1c1ccc(-c2cccc(F)c2)cc1)S(C)(=O)=O	5.8
COc1ccccc1NC(=O)N1CC(=O)N2[C@H](C1)[C@@H](c1ccc(C#CC(C)C)cc1)[C@@H]2CO	-1.1
O=C(CC1CC1)N1CC(=O)N2[C@@H](CO)[C@@H](c3ccc(-c4ccccc4)cc3)[C@@H]2C1	-4.8*
COc1ccccc1NC(=O)N1CCCCN2[C@H](C1)[C@@H](c1ccc(C#Cc3ccccc3)cc1)[C@@H]2CO	2.6
COc1ccccc1-c1ccc([C@@H]2[C@@H](C#N)N(C(=O)CN(C)C)[C@H]2CO)cc1	-12*
COc1ccc2c3c([nH]c2c1)[C@H](CO)N(C(=O)Nc1c(C)noc1C)CC31CN(CC2CCOCC2)C1	0.48
O=C(c1ccc(F)cc1)N1CC(=O)N2[C@@H](CO)[C@H](c3ccc(-c4ccccc4F)cc3)[C@@H]2C1	2.1
CCC(=O)N1CC(=O)N2[C@H](CO)[C@H](c3ccc(C#Cc4cccc(OC)c4)cc3)[C@H]2C1	-9.8*
O=C(Nc1ccccc1F)N1CCCCN2[C@H](CO)[C@@H](c3ccc(C#Cc4cccnc4)cc3)[C@H]2C1	-2.1
COC(=O)c1ccc(CN2CC(=O)N3[C@H](C2)[C@@H](c2ccc(Br)cc2)[C@@H]3CO)cc1	1.4
Fc1ccc(-c2ccc(C3[C@@H]4CN(Cc5cccc(F)c5)C[C@H]3N4)cc2)cc1 (stereo not given in full)	3.7
C/C=C/c1ccc([C@H]2[C@H](CO)N3C(=O)CN(C(=O)c4cnccn4)C[C@@H]23)cc1	3.7
CS(=O)(=O)N1CC(=O)N2[C@@H](CO)[C@@H](c3ccc(Br)cc3)[C@@H]2C1	-1.1
N#C[C@@H]1[C@@H](c2ccc(-c3cccc(F)c3)cc2)[C@H](CO)N1C(=O)c1cccnc1	0.16
O=C(NC1CCCC1)N1CCCCN2[C@H](CO)[C@H](c3ccc(-c4ccncc4)cc3)[C@H]2C1	4.5
COc1ccccc1C#Cc1ccc([C@@H]2[C@@H](CO)N3CCCCN(CCC(F)(F)F)C[C@@H]23)cc1	-5.6*
CN1C(=O)c2cc(NC(=O)Nc3ccc(Cl)cc3)ccc2OC[C@@H]2O[C@H](CC(=O)NCCN3CCCCC3)CC[C@H]21	-0.35
O=C(c1cccc(F)c1)N1CCCCN2[C@@H](CO)[C@@H](c3ccc(C#CC4(O)CCCC4)cc3)[C@@H]2C1	0.63
O=C(C1CC1)N1CC(=O)N2[C@H](C1)[C@H](c1ccc(Br)cc1)[C@@H]2CO	0.66
N#C[C@H]1[C@H](c2ccccc2-c2cccc(F)c2)[C@@H](CO)N1C(=O)Cc1cccnc1	4.8
COc1ccccc1-c1ccc([C@@H]2[C@H](CO)N3CCCCN(C(=O)c4cccnc4)C[C@@H]23)cc1	-4.1*
Cc1cccc(-c2ccc([C@@H]3[C@@H](CO)N4CCCCN(Cc5cncnc5)C[C@@H]34)cc2)c1	-6.7*
COc1ccccc1C#Cc1ccc([C@H]2[C@@H](C#N)N(C(=O)C3CCCCC3)[C@H]2CO)cc1	-1.6
SMILES	IDE exosite inh
COCC#Cc1ccc([C@H]2[C@H](CO)N3C(=O)CN(C(=O)C4CC4)C[C@@H]23)cc1	0.53
O=C(C1CCOCC1)N1CC(=O)N2[C@H](C1)[C@@H](c1ccc(C#CCc3ccccc3)cc1)[C@@H]2CO	-0.15
C[C@H]1CN([C@@H](C)CO)C(=O)c2ccccc2-c2ccccc2CO[C@@H]1CN(C)C(=O)[C@H]1CCCN1C	-0.39
O=C(Nc1cccc(F)c1)N1CCCCN2[C@H](C1)[C@H](c1ccc(C#Cc3ccccc3)cc1)[C@@H]2CO	2.6
CN(C)C(=O)c1ccc(-c2ccc([C@H]3[C@H](CO)N4CCCCN(Cc5cncnc5)C[C@@H]34)cc2)cc1	3.1
Cc1ccccc1-c1ccc([C@@H]2[C@@H](CO)N3CCCCN(C(=O)CN4CCOCC4)C[C@@H]23)cc1	-8*
CN1C(=O)c2cc(NC(=O)c3cnccn3)ccc2OC[C@H]2O[C@@H](CC(=O)N[C@@H]3CCN(Cc4ccccc4)C3)CC[C@@H]21	-7*
O=C(CN1CCOCC1)N1CCCCN2[C@H](CO)[C@H](c3ccc(Br)cc3)[C@@H]2C1	-0.21
C/C=C/c1ccc([C@@H]2[C@@H](CO)N(Cc3cccc(F)c3)C23CN(C(C)=O)C3)cc1	0.2
COc1ccccc1-c1ccccc1[C@@H]1[C@@H](C#N)N(C(=O)C2CCC2)[C@H]1CO	3.9
CCCN1C[C@@H](C)[C@H](OC)CN(C)C(=O)c2cc(NC(=O)Nc3cccc(F)c3)ccc2OC[C@@H]1C	1.5
O=C(c1ccc2c(c1)OCO2)N1CC(=O)N2[C@H](CO)[C@@H](c3ccc(-c4ccccc4)cc3)[C@H]2C1	0.43
Cn1cnc(S(=O)(=O)N2C[C@H](O)COC[C@@H]3O[C@@H](CC(=O)NCc4cccc(F)c4)CC[C@H]32)c1	0.74
